Data on 4 compounds can be found in PubChem BioAssay (EPA / NIEHS).

Assay [1] can be described thus: ATG_E_Box_CIS: Attagene CIS-FACTORIAL HepG2 Assay for human Enhancer Box (E-box) (AID 2282936). The settings on record: HepG2 E-box cis-reporter transcription, actives raise or lower the signal. The method, boiled down: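 Multiplexed CIS reporter system in transiently transfected HepG2 cells measures native transcription factor activity. Reporter RNA after 24 h exposure is profiled by RT-PCR-capillary electrophoresis.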

The nature of assay [2]: ATG_M_61_CIS: Attagene CIS-FACTORIAL HepG2 Assay for M61 Transcription Factor (Internal Marker) (AID 2282937). The conditions noted are these: HepG2 Attagene CIS-FACTORIAL M61 internal marker reporter; actives raise or lower the signal. The method, boiled down:
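Human liver HepG2, transient MRTU transfection (cis promoter elements), 24 h compound. Total RNA → oligo(dT) RT → PCR → FAM label → HpaI → CE. Internal background marker; bidirectional fitting, DMSO = baseline.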

Assay [3] in a line: ATG_EGR_CIS: Attagene CIS-FACTORIAL HepG2 Assay for human Early Growth Response 1 (EGR1) (AID 2282938). The settings on record: HepG2 Attagene CIS-FACTORIAL EGR reporter mRNA; actives raise or lower the signal. The method, boiled down: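 Transient transfection of human HepG2 with multiple cis-regulated reporter units, chemical exposure 24 h, total RNA isolated. Reverse transcription, PCR, fluorescent labelling and capillary electrophoresis quantify reporter transcripts; activity fitted bidirectionally against DMSO.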

Assay [4] can be described thus: ATG_M_19_CIS: Attagene CIS-FACTORIAL HepG2 Assay for M19 Transcription Factor (Internal Marker) (AID 2282939). The settings on record: HepG2 Attagene CIS-FACTORIAL M19 internal marker reporter; actives raise or lower the signal. The method, boiled down:
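Following a 24 h exposure, RNA from transfected HepG2 cells was reverse-transcribed, PCR-amplified with reporter-specific primers, end-labelled with 6-FAM and HpaI-digested before capillary separation. Values represent gain or loss versus DMSO.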

Assay [5] is described as follows: ATG_ERE_CIS: Attagene CIS-FACTORIAL HepG2 Assay for Estrogen Response Element (ERE) (AID 2282940). The conditions noted are these: HepG2 ERE cis-reporter, Attagene RNA transcript; actives raise or lower the signal. An outline of the steps: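 HepG2, transient cis-reporter units, 24 h exposure. RNA isolated, oligo(dT) RT, reporter-specific PCR, FAM extension, HpaI cut, CE detection. Gain/loss-of-signal vs DMSO.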

The nature of assay [6]: ATG_Ets_CIS: Attagene CIS-FACTORIAL HepG2 Assay for human Erythroblast Transformation Specific (ETS) (AID 2282941). The settings on record: HepG2 ETS cis-reporter transcription, actives raise or lower the signal. The method, boiled down:
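After transient cis-reporter transfection, HepG2 cells receive test chemical for 24 h. Reporter mRNA levels, measured by RT-PCR and capillary electrophoresis fluorescence, are analysed bidirectionally relative to the DMSO baseline.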

The target of assay [7] is Hepatocyte nuclear factor 3-beta (Homo sapiens) (UniProt Q9Y261). Kind of assay: ATG_FoxA2_CIS: Attagene CIS-FACTORIAL HepG2 Assay for human Forkhead box A2 (FOXA2) (AID 2282942). The settings on record: HepG2 cis-reporter transcription factor activity, 24 h; actives raise or lower the signal. The method, boiled down: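 Transient MRTU transfection of HepG2 liver cells; 24 h treatment; total RNA → oligo(dT) RT → PCR → FAM primer extension → HpaI cut → CE. Bidirectional fit vs DMSO.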
Chain of Hepatocyte nuclear factor 3-beta (Homo sapiens) (Q9Y261 whole entry, looked up): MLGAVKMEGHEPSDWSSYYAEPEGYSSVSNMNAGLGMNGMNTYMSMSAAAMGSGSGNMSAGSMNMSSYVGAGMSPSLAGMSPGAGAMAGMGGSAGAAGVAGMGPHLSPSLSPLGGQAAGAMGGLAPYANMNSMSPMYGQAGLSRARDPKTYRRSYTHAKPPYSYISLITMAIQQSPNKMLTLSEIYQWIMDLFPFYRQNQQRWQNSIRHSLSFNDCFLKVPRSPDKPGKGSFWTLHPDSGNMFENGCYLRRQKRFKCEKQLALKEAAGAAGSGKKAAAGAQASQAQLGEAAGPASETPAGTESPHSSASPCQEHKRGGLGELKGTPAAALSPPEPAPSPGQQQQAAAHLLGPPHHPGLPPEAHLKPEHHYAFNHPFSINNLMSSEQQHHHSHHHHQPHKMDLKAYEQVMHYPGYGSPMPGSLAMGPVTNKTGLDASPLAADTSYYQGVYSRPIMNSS

A short description of assay [8]: ATG_FoxO_CIS: Attagene CIS-FACTORIAL HepG2 Assay for human Forkhead box O (FoxO) (AID 2282943). The settings on record: HepG2 Attagene cis-reporter, FoxO element, mRNA; actives raise or lower the signal. The method, boiled down:
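Values reflect reporter mRNA induction or loss in HepG2 cells 24 h post-dosing, fitted bidirectionally with DMSO as negative control and baseline. Detection used RT-PCR and fluorescence capillary electrophoresis.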

Assay [9] in a line: ATG_GLI_CIS: Attagene CIS-FACTORIAL HepG2 Assay for human Zinc Finger Protein GLI1 (AID 2282945). The settings on record: HepG2, Attagene cis-factorial reporter mRNA, GLI element; actives raise or lower the signal. An outline of the steps:
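HepG2 cells transiently transfected with cis-promoter multiplexed reporter units report endogenous transcription factor activity. After 24 h chemical exposure, reporter mRNA was quantified by RT-PCR, 6-FAM labelling, HpaI digestion and capillary electrophoresis, with bidirectional fitting against DMSO.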

The nature of assay [10]: ATG_GRE_CIS: Attagene CIS-FACTORIAL HepG2 Assay for human Glucocorticoid Response Elements (GRE) (AID 2282947). The settings on record: HepG2 GRE cis-reporter, Attagene multiplex mRNA; actives raise or lower the signal. An outline of the steps:
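Following 24 h chemical exposure of transiently transfected HepG2 cells, total RNA was reverse-transcribed and reporter cDNA amplified, fluorescently labelled and sized by capillary electrophoresis. Signal gain or loss was fitted relative to DMSO vehicle.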

The nature of assay [11]: ATG_ISRE_CIS: Attagene CIS-FACTORIAL HepG2 Assay for human Interferon Regulatory Factor 1 (IRF1) binding to an Interferon-Stimulated Response Element (ISRE) (AID 2282948). The settings on record: HepG2 ISRE cis-reporter (Attagene), mRNA transcription readout; actives raise or lower the signal. An outline of the steps: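 Quantitation relies on labelled RT-PCR fragments separated by capillary electrophoresis. Human HepG2 cells bearing cis-promoter reporter constructs were treated 24 h; DMSO served as baseline for bidirectional fitting.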

The nature of assay [12]: ATG_M_06_CIS: Attagene CIS-FACTORIAL HepG2 Assay for M06 Transcription Factor (Internal Marker) (AID 2282950). The settings on record: HepG2 Attagene CIS-FACTORIAL M06 internal marker reporter; actives raise or lower the signal. An outline of the steps: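 Fluorescence-labelled RT-PCR products from cis-promoter reporter units, cut with HpaI and resolved by capillary electrophoresis, give the signal. Cells are human HepG2, dosed for 24 h. Serves as background control, fitted relative to DMSO.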

The target of assay [13] is Hepatocyte nuclear factor 6 (Homo sapiens) (UniProt Q9UBC0). Kind of assay: ATG_HNF6_CIS: Attagene CIS-FACTORIAL HepG2 Assay for human Hepatocyte Nuclear Factor 6 (HNF6) (AID 2282952). The settings on record: HepG2 Attagene cis-factorial HNF6 reporter transcription; actives raise or lower the signal. An outline of the steps: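 HepG2, transient MRTU transfection (cis promoters); 24 h chemical exposure; total RNA → oligo(dT) RT → PCR → 6-FAM labelling → HpaI cut → CE; bidirectional fit vs DMSO.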
Chain of Hepatocyte nuclear factor 6 (Homo sapiens) (Q9UBC0 whole entry, looked up): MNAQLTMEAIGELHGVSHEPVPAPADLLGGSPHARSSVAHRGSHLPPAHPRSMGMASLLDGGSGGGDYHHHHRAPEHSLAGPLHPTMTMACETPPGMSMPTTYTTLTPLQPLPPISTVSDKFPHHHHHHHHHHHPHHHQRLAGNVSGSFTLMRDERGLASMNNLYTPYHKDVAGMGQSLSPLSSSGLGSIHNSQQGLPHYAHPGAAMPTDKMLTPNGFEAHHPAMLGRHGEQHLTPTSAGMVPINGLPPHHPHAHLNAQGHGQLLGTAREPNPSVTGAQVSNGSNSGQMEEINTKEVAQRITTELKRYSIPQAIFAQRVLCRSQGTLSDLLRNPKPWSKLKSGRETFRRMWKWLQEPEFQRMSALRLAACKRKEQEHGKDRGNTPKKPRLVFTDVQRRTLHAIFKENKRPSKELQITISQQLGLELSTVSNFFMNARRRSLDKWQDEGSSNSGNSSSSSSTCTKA

Assay [14] addresses Heat shock factor protein 1 (Homo sapiens) (UniProt Q00613). Kind of assay: ATG_HSE_CIS: Attagene CIS-FACTORIAL HepG2 Assay for human Heat Shock Transcription Factor 1 (HSE) (AID 2282953). The settings on record: HepG2 HSE cis-reporter, Attagene RNA transcription; actives raise or lower the signal. An outline of the steps:
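After a 24 h incubation with test chemical, transfected HepG2 cells were harvested for RNA; reporter transcripts were measured by RT-PCR and capillary electrophoresis. Values reflect gain or loss of signal relative to DMSO.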

Assay [15] can be described thus: ATG_MRE_CIS: Attagene CIS-FACTORIAL HepG2 Assay for human Metal Responsive Element (MRE) (AID 2282954). The settings on record: HepG2 MRE cis-reporter transcription, Attagene multiplex; actives raise or lower the signal. An outline of the steps: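 Step one: transfect HepG2 with cis-regulated reporter units. Step two: dose 24 h. Step three: isolate RNA, RT-PCR, 6-FAM label, HpaI digest, capillary electrophoresis. Fit bidirectionally to DMSO.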

Assay [16] can be described thus: ATG_PBREM_CIS: Attagene CIS-FACTORIAL HepG2 Assay for human Phenobarbital-responsive Enhancer Module (PBREM) (AID 2282955). The settings on record: HepG2 PBREM cis-reporter, Attagene multiplexed transcription; actives raise or lower the signal. An outline of the steps: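 Endogenous transcription factors in human liver HepG2 cells drive a PBREM cis-element reporter, whose transcript level after 24 h treatment is quantified by RT-PCR with capillary electrophoresis; activity fitted in both directions against DMSO.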

A short description of assay [17]: ATG_GATA_CIS: Attagene CIS-FACTORIAL HepG2 Assay for human GATA Binding Protein (AID 2282944). The settings on record: HepG2 GATA cis-element reporter, Attagene multiplex mRNA; actives raise or lower the signal. The method, boiled down:
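DMSO serves as negative control and baseline for bidirectional fitting of reporter mRNA changes. HepG2 cells bearing transiently transfected cis-promoter reporters were exposed 24 h; transcripts detected via RT-PCR and capillary electrophoresis.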

Assay [18] deals with Bile acid receptor (Homo sapiens) (UniProt Q96RI1). Briefly: ATG_IR1_CIS: Attagene CIS-FACTORIAL HepG2 Assay for human Nuclear Receptor Subfamily 1 Group H Member 4 (NR1H4), IR1 submotif (AID 2282946). The conditions noted are these: IR1 reporter transcription, actives raise or lower the signal. The method, boiled down: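 Transient MRTU transfection, HepG2; 24 h dosing; RNA → RT-PCR → 6-FAM primer extension → HpaI digest → capillary electrophoresis fluorescence. Gain/loss of signal fitted relative to DMSO.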
Chain of Bile acid receptor (Homo sapiens) (Q96RI1 whole entry, looked up): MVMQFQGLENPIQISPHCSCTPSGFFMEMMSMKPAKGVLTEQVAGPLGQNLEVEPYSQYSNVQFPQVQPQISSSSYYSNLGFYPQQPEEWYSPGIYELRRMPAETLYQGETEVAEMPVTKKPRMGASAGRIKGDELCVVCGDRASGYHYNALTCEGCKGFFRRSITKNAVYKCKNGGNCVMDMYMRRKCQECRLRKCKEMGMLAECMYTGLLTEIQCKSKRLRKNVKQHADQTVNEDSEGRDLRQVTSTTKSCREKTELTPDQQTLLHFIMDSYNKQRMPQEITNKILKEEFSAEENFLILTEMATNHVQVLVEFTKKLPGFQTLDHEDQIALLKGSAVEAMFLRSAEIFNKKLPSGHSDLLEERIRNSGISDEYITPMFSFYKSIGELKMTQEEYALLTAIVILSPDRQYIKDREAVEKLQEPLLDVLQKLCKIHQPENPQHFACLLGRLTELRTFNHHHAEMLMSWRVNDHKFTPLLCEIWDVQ

The nature of assay [19]: ATG_M_32_CIS: Attagene CIS-FACTORIAL HepG2 Assay for M32 Transcription Factor (Internal Marker) (AID 2282949).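 Further: background control marker of the multiplexed CIS panel rather than a real target.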 The conditions noted are these: HepG2 Attagene cis-factorial M32 reporter, mRNA; actives raise or lower the signal. An outline of the steps:
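Fluorescent capillary electrophoresis peaks of HpaI-digested, FAM-labelled RT-PCR reporter products give the signal. Source: transiently transfected human liver HepG2 cells, 24 h after chemical dosing; bidirectional fitting against DMSO.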

Assay [20] deals with Hypoxia-inducible factor 1-alpha (Homo sapiens) (UniProt Q16665). Kind of assay: ATG_HIF1a_CIS: Attagene CIS-FACTORIAL HepG2 Assay for human Hypoxia Inducible Factor 1 (HIF1A) (AID 2282951). The conditions noted are these: HepG2 Attagene cis-factorial HIF1a reporter transcription; actives raise or lower the signal. The method, boiled down: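 Transient MRTU transfection of human HepG2 liver cells, 24 h compound treatment, then total RNA isolation, oligo(dT) reverse transcription, PCR amplification, fluorescent labelling and capillary electrophoresis of reporter fragments. Gain or loss relative to DMSO.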
Chain of Hypoxia-inducible factor 1-alpha (Homo sapiens) (Q16665 whole entry, looked up, the tested form may be a part): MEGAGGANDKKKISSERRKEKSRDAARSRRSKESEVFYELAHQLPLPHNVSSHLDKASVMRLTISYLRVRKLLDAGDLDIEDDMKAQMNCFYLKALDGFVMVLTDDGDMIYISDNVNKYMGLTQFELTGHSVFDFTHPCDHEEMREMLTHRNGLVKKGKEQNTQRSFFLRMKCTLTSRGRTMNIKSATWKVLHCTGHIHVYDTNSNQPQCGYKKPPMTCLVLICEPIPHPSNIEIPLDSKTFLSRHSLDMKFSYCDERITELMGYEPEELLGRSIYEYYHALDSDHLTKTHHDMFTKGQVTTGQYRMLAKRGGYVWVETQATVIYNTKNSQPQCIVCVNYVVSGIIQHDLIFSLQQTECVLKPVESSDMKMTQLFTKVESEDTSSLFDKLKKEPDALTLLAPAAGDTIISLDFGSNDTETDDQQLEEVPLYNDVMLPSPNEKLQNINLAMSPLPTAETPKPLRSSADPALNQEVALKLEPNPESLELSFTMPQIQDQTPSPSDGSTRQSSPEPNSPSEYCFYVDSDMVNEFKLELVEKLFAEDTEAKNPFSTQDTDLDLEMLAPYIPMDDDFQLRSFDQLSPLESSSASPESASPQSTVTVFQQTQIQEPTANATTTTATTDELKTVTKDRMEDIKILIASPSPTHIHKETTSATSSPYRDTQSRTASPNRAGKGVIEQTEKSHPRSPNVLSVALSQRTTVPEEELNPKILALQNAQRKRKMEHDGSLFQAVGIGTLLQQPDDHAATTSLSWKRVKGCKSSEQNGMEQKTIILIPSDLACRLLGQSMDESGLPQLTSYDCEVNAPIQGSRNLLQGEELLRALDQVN

SMILES strings stand for the structures. The source made the active and inactive calls. How the source made its calls: active means hit-call score of the fitted dose curve at least 0.9, where 1 is the maximum; inactive means score below 0.9.

Chain of Heat shock factor protein 1 (Homo sapiens) (Q00613 whole entry, looked up): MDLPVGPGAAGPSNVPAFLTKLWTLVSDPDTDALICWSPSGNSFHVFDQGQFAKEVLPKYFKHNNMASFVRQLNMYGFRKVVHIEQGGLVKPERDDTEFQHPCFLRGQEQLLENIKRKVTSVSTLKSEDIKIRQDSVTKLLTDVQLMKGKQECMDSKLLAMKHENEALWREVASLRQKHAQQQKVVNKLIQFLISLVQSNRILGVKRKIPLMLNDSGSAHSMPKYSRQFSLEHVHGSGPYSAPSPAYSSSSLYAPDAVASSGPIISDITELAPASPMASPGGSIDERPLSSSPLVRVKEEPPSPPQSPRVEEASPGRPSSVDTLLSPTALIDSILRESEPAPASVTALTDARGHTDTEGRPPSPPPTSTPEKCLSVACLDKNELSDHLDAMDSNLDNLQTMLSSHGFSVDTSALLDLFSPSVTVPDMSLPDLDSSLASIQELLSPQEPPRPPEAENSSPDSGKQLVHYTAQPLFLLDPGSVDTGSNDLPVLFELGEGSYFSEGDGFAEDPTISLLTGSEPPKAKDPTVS

In general, AC50 refers to the concentration at which the activity in the assay is half-maximal. With `Nc1ccc(N=Nc2ccccc2)c(N)n1`, the AC50 was 70.9 µM (active) in [1], 70.5 µM (active) in assay [3] and 69.9 µM (active) in assay [15]. The result in assay [2], in assay [4], in [5], in assay [6], in [7] and in assay [8] was inactive. Moreover, the compound was called inactive in [9], in [10], in assay [11], in assay [12], in [13] and in assay [14]. In assay [16], the result was inactive.
For the compound `O=P(O)(O)Oc1ccccc1`, the outcome in [1], in [2], in assay [3], in assay [4], in assay [5] and in [6] was inactive. Moreover, the compound was classed as inactive in assay [7], in assay [17], in [9], in [18], in assay [10] and in [11]. The result in assay [19], in assay [12], in assay [20], in assay [13] and in assay [15] was inactive.
Take `Nc1nc2ccccc2[nH]1`: the result in assay [1], in assay [2], in assay [3], in assay [4], in assay [6] and in [7] was inactive. The outcome in [17], in assay [9], in assay [18], in assay [10], in assay [11] and in assay [19] was inactive. Further, the compound was classed as inactive in [20], in assay [13], in [14], in [15] and in assay [16]. The AC50 in assay [5] is 77.9 µM (active).
For the compound `CCCCC(CC)COCC1CO1` (stereo not drawn), the result in assay [1], in [2], in assay [3], in assay [4], in assay [5] and in [6] was inactive. Also, the compound was called inactive in assay [7], in assay [17], in assay [9], in assay [10], in assay [11] and in assay [12]. Moreover, the compound was classed as inactive in assay [20], in [13], in assay [14], in [15] and in assay [16].
